# Measurements as given in paper PMC7862700, “An all-to-all approach to the identification of sequence-specific readers for epigenetic DNA modifications on cytosine”.
# What was measured:
# Assay in all cases: DAPPL (digital affinity profiling via proximity ligation, sequencing); 10 mM Tris-HCl pH 7.5, 50 mM NaCl, 1 mM DTT, 4% glycerol, room temperature, 30 min; GST-TFs on glutathione beads, 16-mer random dsDNA library, 0.1% formaldehyde crosslink after washing; high values mean tight binding
# Details in all cases: protein: recombinant; tags: N-terminal GST; dsDNA, one strand shown
# ELF1 = ELF1 (Homo sapiens, UniProt P32519 1-619)
# Outline: (§1)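 Beads coated with glutathione captured GST-fused human transcription factors that had been expressed in yeast, and the factors were then given DNA barcodes and pooled with a tag-only sample. The pools were incubated with 200 nmole of a random double-stranded 16-mer DNA library in Tris/NaCl/DTT/glycerol buffer for 30 min at room temperature, washed, crosslinked with 0.1% formaldehyde and proximity-ligated with BsaI/T4 ligase at 37 °C for 1 h. PCR amplification and Illumina NextSeq500 sequencing came last. Binding signal is each hexamer's read frequency for a factor divided by its frequency for the tag-only sample.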
# EHF = biological target: T1, EHF (Homo sapiens, UniProt Q9NZC4 1-300)
# T1 sequence: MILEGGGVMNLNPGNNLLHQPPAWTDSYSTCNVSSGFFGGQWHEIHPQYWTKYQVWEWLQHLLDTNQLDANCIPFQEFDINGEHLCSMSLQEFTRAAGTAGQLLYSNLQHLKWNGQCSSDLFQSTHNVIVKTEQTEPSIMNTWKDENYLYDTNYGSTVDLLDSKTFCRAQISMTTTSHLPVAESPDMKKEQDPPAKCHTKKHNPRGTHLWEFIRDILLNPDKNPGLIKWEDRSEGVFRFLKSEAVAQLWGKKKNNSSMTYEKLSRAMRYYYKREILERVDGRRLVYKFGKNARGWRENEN
# Outline: as §1
# SPIB = SPIB (Homo sapiens, UniProt Q01892 1-262)
# Outline: as §1
# SPIC = biological target: T2, SPIC (Homo sapiens, UniProt Q8N5J4 1-248)
# T2 sequence: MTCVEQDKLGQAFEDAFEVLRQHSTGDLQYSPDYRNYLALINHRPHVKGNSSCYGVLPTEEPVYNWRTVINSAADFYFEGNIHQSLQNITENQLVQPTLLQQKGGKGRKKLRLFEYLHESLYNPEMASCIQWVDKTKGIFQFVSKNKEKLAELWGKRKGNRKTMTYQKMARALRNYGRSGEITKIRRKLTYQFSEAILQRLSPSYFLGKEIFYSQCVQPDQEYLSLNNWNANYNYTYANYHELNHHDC
# Outline: as §1
# ELF4 = ELF4 (Homo sapiens, UniProt Q99607 1-663)
# Outline: as §1
# ELK4 = biological target: T3, ELK4 (Homo sapiens, UniProt P28324-2 1-405)
# T3 sequence: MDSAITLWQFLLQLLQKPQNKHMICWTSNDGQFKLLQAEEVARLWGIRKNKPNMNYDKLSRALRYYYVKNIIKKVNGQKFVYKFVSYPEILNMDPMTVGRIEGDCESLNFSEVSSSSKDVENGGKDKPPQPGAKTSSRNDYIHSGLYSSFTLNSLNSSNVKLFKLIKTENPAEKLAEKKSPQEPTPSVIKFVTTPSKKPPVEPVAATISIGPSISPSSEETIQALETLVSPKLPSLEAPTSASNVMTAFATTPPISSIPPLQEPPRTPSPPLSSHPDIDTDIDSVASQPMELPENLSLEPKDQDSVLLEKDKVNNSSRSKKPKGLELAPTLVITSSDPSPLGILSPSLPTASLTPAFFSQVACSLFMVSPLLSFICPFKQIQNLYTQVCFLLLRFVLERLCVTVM
# Outline: as §1
# ERF = biological target: T4, ERF (Homo sapiens, UniProt P50548 1-548)
# T4 sequence: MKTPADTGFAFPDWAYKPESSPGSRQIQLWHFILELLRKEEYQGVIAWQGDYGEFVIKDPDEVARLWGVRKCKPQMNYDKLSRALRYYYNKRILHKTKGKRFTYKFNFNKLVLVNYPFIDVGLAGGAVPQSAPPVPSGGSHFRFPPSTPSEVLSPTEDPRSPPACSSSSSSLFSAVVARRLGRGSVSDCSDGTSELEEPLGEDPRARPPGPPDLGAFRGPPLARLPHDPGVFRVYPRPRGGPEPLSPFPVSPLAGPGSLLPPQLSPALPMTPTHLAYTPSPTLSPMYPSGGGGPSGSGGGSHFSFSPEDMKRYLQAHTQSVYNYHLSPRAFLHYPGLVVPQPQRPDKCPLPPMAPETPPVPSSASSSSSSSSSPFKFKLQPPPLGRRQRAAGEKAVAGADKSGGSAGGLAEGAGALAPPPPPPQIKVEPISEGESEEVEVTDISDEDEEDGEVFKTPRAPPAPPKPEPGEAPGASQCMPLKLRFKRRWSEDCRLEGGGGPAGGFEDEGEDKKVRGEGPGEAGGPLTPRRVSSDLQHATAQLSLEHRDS
# Outline: as §1
# ETV7 = biological target: T5, ETV7 (Homo sapiens, UniProt Q9Y603 1-341)
# T5 sequence: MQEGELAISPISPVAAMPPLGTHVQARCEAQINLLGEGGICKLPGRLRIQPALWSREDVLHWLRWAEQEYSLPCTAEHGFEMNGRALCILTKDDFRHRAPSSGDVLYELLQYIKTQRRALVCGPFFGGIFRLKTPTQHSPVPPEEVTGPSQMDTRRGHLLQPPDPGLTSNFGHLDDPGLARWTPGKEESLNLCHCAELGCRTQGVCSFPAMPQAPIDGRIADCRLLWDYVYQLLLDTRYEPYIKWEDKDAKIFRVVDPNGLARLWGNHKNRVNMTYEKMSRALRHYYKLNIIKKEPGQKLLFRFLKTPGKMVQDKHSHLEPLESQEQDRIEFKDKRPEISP
# Outline: as §1
# ETV6 = ETV6 (Homo sapiens, UniProt P41212 1-452)
# Outline: as §1
# ELK1 = biological target: T6, ELK1 (Homo sapiens, UniProt P19419 1-428)
# T6 sequence: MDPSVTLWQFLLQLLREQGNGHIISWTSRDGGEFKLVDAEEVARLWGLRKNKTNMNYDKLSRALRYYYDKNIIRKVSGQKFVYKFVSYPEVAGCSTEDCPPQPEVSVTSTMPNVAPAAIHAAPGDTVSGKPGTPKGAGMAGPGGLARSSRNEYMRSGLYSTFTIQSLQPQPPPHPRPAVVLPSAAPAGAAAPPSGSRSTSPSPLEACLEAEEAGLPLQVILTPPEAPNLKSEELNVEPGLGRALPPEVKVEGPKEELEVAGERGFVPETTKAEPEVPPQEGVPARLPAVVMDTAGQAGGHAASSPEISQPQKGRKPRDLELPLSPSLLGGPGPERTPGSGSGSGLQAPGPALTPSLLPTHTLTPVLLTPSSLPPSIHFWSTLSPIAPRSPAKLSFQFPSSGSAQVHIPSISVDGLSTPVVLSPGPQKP
# Outline: as §1
# GABPA = biological target: T7, GABPA (Homo sapiens, UniProt Q06546 1-454)
# T7 sequence: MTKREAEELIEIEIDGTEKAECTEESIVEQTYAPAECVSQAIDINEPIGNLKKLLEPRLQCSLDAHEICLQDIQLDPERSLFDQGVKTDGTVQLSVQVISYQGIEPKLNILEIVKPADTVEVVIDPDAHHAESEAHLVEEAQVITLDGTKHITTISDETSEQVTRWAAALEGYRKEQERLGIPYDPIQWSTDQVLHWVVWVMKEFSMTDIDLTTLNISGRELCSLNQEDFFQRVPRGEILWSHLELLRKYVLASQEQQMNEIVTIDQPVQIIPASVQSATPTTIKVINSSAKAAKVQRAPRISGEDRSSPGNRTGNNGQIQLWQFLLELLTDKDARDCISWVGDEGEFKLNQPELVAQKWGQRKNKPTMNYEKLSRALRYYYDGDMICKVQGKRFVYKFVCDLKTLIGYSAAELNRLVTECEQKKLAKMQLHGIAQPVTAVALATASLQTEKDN
# Outline: as §1
# ERG = biological target: T8, ERG (Homo sapiens, UniProt P11308 1-479)
# T8 sequence: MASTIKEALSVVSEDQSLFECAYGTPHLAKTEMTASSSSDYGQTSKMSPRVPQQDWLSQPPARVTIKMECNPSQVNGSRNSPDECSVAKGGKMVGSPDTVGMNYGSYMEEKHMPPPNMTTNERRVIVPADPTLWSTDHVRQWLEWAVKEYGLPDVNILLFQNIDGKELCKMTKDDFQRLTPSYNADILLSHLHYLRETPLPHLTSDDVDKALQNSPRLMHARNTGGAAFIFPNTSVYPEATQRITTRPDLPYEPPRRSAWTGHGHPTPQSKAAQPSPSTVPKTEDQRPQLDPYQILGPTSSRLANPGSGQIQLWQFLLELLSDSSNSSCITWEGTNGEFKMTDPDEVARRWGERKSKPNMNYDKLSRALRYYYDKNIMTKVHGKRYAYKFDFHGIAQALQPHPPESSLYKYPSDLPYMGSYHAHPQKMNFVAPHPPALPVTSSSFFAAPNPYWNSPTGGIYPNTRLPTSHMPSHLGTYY
# Outline: as §1
# ELF3 = biological target: T9, ELF3 (Homo sapiens, UniProt P78545 1-371)
# T9 sequence: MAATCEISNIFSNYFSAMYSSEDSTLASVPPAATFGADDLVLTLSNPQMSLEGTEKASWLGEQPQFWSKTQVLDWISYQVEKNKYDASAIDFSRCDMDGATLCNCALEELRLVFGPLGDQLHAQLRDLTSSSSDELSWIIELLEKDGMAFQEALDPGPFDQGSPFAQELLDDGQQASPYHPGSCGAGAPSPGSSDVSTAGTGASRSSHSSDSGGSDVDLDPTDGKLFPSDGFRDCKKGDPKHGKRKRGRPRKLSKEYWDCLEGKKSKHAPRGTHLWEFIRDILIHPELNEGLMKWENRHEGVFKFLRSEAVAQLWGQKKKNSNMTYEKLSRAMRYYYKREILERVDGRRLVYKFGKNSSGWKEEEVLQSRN
# Outline: as §1
# ETV1 = ETV1 (Homo sapiens, UniProt P50549 1-477)
# Outline: as §1
# ETV3L = biological target: T10, ETV3L (Homo sapiens, UniProt Q6ZN32 1-361)
# T10 sequence: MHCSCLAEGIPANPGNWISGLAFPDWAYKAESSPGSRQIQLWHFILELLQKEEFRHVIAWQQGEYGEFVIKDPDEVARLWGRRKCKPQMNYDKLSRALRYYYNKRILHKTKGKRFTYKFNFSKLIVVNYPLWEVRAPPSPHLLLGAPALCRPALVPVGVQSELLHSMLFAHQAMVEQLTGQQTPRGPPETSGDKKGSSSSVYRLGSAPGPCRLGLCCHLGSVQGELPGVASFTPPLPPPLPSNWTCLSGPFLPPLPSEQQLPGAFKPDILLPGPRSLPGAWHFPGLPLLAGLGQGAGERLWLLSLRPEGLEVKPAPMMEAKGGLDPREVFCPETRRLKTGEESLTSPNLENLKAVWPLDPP
# Outline: as §1
# ETS2 = biological target: T11, ETS2 (Homo sapiens, UniProt P15036 1-469)
# T11 sequence: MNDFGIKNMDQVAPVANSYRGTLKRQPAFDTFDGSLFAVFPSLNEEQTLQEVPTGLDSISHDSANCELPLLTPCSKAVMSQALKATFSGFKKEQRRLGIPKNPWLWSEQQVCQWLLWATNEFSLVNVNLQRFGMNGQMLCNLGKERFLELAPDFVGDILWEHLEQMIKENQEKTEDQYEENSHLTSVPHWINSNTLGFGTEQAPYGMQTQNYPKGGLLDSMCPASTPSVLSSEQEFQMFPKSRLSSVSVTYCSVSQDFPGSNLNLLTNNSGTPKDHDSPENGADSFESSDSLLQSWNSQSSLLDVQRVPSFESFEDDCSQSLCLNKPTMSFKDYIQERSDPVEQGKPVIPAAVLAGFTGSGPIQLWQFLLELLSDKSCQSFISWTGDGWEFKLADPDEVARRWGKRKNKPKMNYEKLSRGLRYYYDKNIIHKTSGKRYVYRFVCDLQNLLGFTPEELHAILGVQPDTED
# Outline: as §1
# SPDEF = biological target: T12, SPDEF (Homo sapiens, UniProt O95238 1-335)
# T12 sequence: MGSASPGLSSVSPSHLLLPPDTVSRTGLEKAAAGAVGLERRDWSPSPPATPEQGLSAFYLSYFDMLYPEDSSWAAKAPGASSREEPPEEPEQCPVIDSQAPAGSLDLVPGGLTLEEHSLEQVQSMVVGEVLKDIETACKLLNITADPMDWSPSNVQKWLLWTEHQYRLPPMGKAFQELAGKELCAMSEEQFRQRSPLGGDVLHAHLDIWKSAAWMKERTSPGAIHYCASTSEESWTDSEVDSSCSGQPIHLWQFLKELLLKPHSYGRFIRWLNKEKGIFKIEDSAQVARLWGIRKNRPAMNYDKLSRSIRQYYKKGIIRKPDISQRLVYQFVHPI
# Outline: as §1
# ETV3 = biological target: T13, ETV3 (Homo sapiens, UniProt P41162-2 1-143)
# T13 sequence: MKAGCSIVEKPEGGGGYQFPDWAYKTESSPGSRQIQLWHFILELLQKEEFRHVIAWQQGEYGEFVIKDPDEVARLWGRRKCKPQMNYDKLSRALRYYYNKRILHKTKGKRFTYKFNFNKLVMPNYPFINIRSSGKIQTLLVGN
# Outline: as §1
# Sequence of ELF4 (Q99607 whole entry): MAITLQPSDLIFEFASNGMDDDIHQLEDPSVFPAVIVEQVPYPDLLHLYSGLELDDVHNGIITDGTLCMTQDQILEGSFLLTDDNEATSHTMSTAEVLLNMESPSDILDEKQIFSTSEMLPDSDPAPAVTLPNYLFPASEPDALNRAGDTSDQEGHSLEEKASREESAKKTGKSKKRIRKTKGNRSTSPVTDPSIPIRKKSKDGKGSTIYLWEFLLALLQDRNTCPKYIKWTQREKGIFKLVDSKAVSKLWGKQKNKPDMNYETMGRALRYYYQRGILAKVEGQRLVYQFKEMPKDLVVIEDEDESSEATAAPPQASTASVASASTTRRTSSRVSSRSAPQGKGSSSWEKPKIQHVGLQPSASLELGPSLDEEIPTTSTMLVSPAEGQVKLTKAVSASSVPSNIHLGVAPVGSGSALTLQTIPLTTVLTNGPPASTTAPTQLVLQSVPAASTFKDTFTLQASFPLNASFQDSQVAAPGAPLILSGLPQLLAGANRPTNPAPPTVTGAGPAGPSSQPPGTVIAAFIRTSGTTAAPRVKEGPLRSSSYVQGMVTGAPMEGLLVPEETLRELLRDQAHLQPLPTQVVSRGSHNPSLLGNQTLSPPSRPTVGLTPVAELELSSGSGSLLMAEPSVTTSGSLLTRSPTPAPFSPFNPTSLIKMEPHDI
# Sequence of ETV6 (P41212 whole entry): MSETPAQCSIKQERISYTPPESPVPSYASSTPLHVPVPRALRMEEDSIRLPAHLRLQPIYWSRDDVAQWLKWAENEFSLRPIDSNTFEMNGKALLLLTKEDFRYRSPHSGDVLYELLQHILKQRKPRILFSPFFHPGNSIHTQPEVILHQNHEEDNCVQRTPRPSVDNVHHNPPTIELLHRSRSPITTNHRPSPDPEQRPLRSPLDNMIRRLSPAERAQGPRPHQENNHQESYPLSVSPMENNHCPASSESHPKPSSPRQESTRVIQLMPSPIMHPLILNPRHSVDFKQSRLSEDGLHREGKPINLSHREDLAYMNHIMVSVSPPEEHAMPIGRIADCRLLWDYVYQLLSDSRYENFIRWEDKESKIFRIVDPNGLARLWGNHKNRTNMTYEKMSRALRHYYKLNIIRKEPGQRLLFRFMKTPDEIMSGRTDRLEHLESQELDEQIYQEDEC
# Sequence of ELF1 (P32519 whole entry, the tested form may be a part): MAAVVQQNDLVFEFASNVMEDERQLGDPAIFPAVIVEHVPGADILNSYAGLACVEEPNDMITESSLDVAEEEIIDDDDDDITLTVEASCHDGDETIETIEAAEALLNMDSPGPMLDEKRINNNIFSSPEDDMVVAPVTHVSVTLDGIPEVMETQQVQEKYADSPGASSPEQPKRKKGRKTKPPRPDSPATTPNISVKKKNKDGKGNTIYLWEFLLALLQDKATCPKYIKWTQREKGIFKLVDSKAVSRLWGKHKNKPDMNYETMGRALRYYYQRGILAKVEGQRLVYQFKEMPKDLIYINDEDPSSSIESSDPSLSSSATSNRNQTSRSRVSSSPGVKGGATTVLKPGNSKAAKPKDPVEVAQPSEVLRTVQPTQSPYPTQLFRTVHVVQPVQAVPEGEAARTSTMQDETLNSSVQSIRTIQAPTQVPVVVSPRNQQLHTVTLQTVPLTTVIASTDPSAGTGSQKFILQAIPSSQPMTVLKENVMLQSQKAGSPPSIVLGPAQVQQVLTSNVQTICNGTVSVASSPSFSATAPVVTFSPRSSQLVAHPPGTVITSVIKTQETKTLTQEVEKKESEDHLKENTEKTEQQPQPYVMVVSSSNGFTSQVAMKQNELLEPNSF
# Sequence of SPIB (Q01892 whole entry): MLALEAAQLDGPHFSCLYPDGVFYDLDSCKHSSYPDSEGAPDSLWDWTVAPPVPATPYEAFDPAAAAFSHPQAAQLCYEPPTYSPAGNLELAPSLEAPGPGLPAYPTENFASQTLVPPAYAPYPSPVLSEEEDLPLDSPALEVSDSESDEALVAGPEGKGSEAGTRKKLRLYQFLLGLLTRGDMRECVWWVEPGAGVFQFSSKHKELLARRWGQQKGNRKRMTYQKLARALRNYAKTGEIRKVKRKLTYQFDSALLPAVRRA
# Sequence of ETV1 (P50549 whole entry): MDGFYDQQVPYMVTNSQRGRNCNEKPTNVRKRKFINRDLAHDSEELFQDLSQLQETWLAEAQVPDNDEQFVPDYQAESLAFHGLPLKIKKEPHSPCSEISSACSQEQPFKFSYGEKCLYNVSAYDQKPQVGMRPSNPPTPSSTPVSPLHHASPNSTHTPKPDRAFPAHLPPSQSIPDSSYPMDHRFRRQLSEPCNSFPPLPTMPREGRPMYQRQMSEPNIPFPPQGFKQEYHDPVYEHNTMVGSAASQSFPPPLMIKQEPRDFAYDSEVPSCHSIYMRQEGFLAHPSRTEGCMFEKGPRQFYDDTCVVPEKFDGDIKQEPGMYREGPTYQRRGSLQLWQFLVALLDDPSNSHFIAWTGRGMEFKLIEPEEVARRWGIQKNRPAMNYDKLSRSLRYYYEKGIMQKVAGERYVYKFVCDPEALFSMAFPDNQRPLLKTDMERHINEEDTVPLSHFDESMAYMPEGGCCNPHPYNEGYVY
Sequence,binding signal (ELF1),binding signal (EHF),binding signal (SPIB),binding signal (SPIC),binding signal (ELF4),binding signal (ELK4),binding signal (ERF),binding signal (ETV7),binding signal (ETV6),binding signal (ELK1),binding signal (GABPA),binding signal (ERG),binding signal (ELF3),binding signal (ETV1),binding signal (ETV3L),binding signal (ETS2),binding signal (SPDEF),binding signal (ETV3)
TAGTTG,"1.01 fold enrichment (6-mer frequency, TF over GST control)","1.01 fold enrichment (6-mer frequency, TF over GST control)","1.02 fold enrichment (6-mer frequency, TF over GST control)","1 fold enrichment (6-mer frequency, TF over GST control)","1.01 fold enrichment (6-mer frequency, TF over GST control)","1.18 fold enrichment (6-mer frequency, TF over GST control)","1.07 fold enrichment (6-mer frequency, TF over GST control)","1.02 fold enrichment (6-mer frequency, TF over GST control)","1.01 fold enrichment (6-mer frequency, TF over GST control)",–,–,–,–,–,–,–,–,–
TCAGAT,"1.04 fold enrichment (6-mer frequency, TF over GST control)",–,"1.02 fold enrichment (6-mer frequency, TF over GST control)",–,"1.02 fold enrichment (6-mer frequency, TF over GST control)",–,–,"1.03 fold enrichment (6-mer frequency, TF over GST control)","1.08 fold enrichment (6-mer frequency, TF over GST control)","1.05 fold enrichment (6-mer frequency, TF over GST control)","1.03 fold enrichment (6-mer frequency, TF over GST control)","1.06 fold enrichment (6-mer frequency, TF over GST control)","1.08 fold enrichment (6-mer frequency, TF over GST control)","1.05 fold enrichment (6-mer frequency, TF over GST control)","1 fold enrichment (6-mer frequency, TF over GST control)","1.02 fold enrichment (6-mer frequency, TF over GST control)","1.07 fold enrichment (6-mer frequency, TF over GST control)","1.02 fold enrichment (6-mer frequency, TF over GST control)"
